DUX4 txn inh = DUX4-mediated transcription inhibition | activity change, negative = inhibition, % (concentration not given with the values) | 293T-iDUX4 ZSCAN4-Gaussia luciferase reporter, 24 h; hits give low values | hit rate 0.8% among 37,000 | AID 1224904;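 active = mean inhibition of at least 10% in the main channel, exceeding the control channel by a set limit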
Numbers stand for hits; n = inactive; ! = a repeat was not active. The entries come from a sample that favours hits as a whole.

SMILES	DUX4 txn inh
CC(=O)N1CCCCN2[C@H](CO)[C@@H](c3ccc(C#Cc4ccccc4F)cc3)[C@H]2C1	n
CN(C)C(=O)c1ccc(-c2ccc([C@@H]3[C@@H](CO)N4CCCCN(CCC(F)(F)F)C[C@@H]34)cc2)cc1	n
OC[C@H]1[C@@H](c2ccc(C#Cc3ccccc3F)cc2)[C@@H]2CN(Cc3cncnc3)CCCCN12	n
CN1c2ccc(Br)cc2[C@@H]2[C@@H](CCN2S(=O)(=O)c2ccccc2F)[C@H]1CO	n
COc1ccc2c3c(n(C)c2c1)[C@H](CO)N(CC1CCOCC1)CC31CN(C(C)=O)C1	n
CN(C)C(=O)c1ccc(-c2ccc([C@H]3[C@H]4CN(CCC(F)(F)F)CCCCN4[C@H]3CO)cc2)cc1	n
N#Cc1cccc(-c2ccc(C3[C@@H]4CN(C(=O)c5ccncc5)C[C@H]3N4)cc2)c1 (some centres not stated)	n
C[C@H](CO)N1C[C@H](C)[C@H](CN(C)C(=O)C2CCCCC2)Oc2cc(C#C[C@@H](C)O)ccc2S1(=O)=O	n
Cn1cnc(S(=O)(=O)N2CCCCN3[C@H](CO)[C@H](c4ccc(-c5cccc(F)c5)cc4)[C@@H]3C2)c1	n
CO[C@@H]1CN(C)C(=O)c2cc(NC(=O)c3ccccc3F)ccc2OC[C@H](C)NC[C@H]1C	n
CC(C)CC#Cc1ccc([C@@H]2[C@H]3CN(S(=O)(=O)Cc4ccccc4)CCCCN3[C@H]2CO)cc1	n
O=C(C[C@@H]1CC[C@H](NC(=O)c2cccnc2)[C@H](CO)O1)NCc1ccc(Cl)c(Cl)c1	n
c1cncc(-c2ccc(C3[C@@H]4CN(Cc5nccs5)C[C@H]3N4)cc2)c1 (some centres not stated)	-35!
CCC(=O)N1CC2(C1)CN(Cc1ccc(OC)cc1)[C@H](CO)c1[nH]c3cc(OC)ccc3c12	n
C[C@@H]1CN([C@H](C)CO)C(=O)c2ccccc2-c2ccccc2CO[C@@H]1CN(C)Cc1ccc(Cl)c(Cl)c1	-52
CCC(=O)N1[C@@H]2c3ccc(C4=CCCCC4)c(=O)n3C[C@@H]2[C@@H](CO)[C@@H]1C(=O)NC1CCC1	n
CC(C)(O)C#Cc1ccc([C@H]2[C@@H](CO)N3CCCCN(C(=O)c4ccc(F)cc4)C[C@@H]23)cc1	n
CN(C)C(=O)C[C@H]1CC[C@@H]2[C@H](COC[C@H](O)CN2S(=O)(=O)c2ccccc2)O1	n
C[C@H](CO)N1C[C@H](C)[C@@H](CN(C)Cc2ccc(F)cc2)OCc2ccccc2-c2ccccc2C1=O	n
O=C(c1ccncc1)N1C[C@@H]2N[C@H](C1)C2c1ccc(/C=C/c2ccccc2)cc1 (some centres not stated)	n
Cc1ccc(S(=O)(=O)Nc2ccc3c(c2)C(=O)N([C@H](C)CO)C[C@H](C)[C@@H](CN(C)C(=O)Nc2c(C)noc2C)O3)cc1	n
O=C(Nc1ccc2c(c1)[C@@H]1C[C@@H](CC(=O)N3CCOCC3)O[C@@H](CO)[C@@H]1O2)Nc1ccccc1F	n
O=C(C1CC1)N1CCCCN2[C@H](CO)[C@@H](c3ccc(-c4cccc(F)c4)cc3)[C@H]2C1	n
COc1ccc(C#Cc2ccc([C@@H]3[C@@H](CO)N4CCCCN(Cc5ccccc5F)C[C@@H]34)cc2)cc1	-29.9
C/C=C/c1ccc(C2[C@H]3CNC[C@@H]2N3Cc2nccs2)cc1 (some centres not stated)	n
SMILES	DUX4 txn inh
O=C(Cc1ccncc1)N1C[C@@H]2N[C@H](C1)C2c1ccc(/C=C/c2ccccc2)cc1 (some centres not stated)	-28!
Cc1cccc(-c2ccc([C@H]3[C@H]4CN(CCC(F)(F)F)CCCCN4[C@H]3CO)cc2)c1	-49.3
OC[C@H]1[C@@H](c2ccc(C#Cc3ccccc3F)cc2)[C@H]2CN(Cc3cncnc3)CCCCN21	n
O=C(N[C@@H]1CC[C@H](CCNC(=O)C2CCOCC2)O[C@@H]1CO)c1ccccn1	n
CC(C)C#Cc1ccc([C@@H]2[C@H]3CN(C(=O)c4ccc(F)cc4)CCCCN3[C@H]2CO)cc1	-26
CCCC(=O)N1CCC2(CC1)CN(Cc1ccncc1)[C@@H](CO)c1[nH]c3cc(OC)ccc3c12	n
CCCC(=O)N1CCC2(CC1)CN(Cc1nccs1)[C@H](CO)c1[nH]c3cc(OC)ccc3c12	n
C/C=C/c1ccc([C@H]2[C@H](CO)N(C(=O)C3CCCC3)C23CN(C(=O)NC(C)C)C3)cc1	n
COCC(=O)N1CC2(C1)[C@@H](c1ccc(-c3ccccc3)cc1)[C@H](CO)N2C(=O)COC	n
C[C@H](CO)N1C[C@H](C)[C@@H](CN(C)S(=O)(=O)c2cccs2)Oc2ccc(NS(C)(=O)=O)cc2CC1=O	n
CCCC(=O)N1CC2(C1)CN(Cc1ccc(Cl)cc1)[C@@H](CO)c1[nH]c3cc(OC)ccc3c12	-85

Compound activity: PubChem BioAssay, Broad Institute
